# Compounds with a hit are over-represented: about 1.2% of the library has one in this group of screens.
# GLA inh pH 4.5: qHTS Assay for Inhibitors of Human alpha-Galactosidase at pH 4.5 | Alpha-galactosidase A (Homo sapiens), P06280 | purified enzyme, 4-MU-alpha-Gal fluorescence, pH 4.5 | activity change, negative = inhibition, % at 105 µM | 230,000 tested, under 10 active | AID 1467, 2008;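 note: 0% = full activity with enzyme and -100% = basal without enzyme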
# Target sequence (P06280 whole entry, looked up): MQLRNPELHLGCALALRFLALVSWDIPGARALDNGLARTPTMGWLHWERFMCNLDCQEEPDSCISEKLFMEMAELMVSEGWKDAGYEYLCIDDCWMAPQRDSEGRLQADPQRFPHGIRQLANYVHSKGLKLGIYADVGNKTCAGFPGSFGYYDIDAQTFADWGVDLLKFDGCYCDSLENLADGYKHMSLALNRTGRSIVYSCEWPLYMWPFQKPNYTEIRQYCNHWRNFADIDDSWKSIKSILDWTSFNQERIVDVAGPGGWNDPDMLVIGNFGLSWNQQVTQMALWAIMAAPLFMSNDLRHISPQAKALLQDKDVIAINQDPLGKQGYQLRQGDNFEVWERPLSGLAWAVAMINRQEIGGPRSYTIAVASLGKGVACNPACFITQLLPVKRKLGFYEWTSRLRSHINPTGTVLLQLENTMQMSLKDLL
# HttQ103 aggreg: qHTS Multiplex Assay to Identify Dual Action Probes in a Cell Model of Huntington: Aggregate Formation (GFP). Potency, µM (highest dose often 46.1 µM), inactives show at the top dose activity change, negative = inhibition, hits mostly inhibitors. PC12 HttQ103-GFP aggregates, Acumen cytometry, 40 h. hit rate 1.1% among 220,000; note: potency is the fitted concentration of half-maximal effect; % is set by controls: 0 for no effect and ±100 for the full control effect; nearly all actives have a fitted effect of over 60% in size
#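 PC12 cells with ecdysone-inducible HTT exon1 Q103-GFP, induced by 100 nM tebufenozide, given compounds in a concentration series. GFP aggregates (1–25 um, 6 SD above background) counted in lysates by laser-scanning cytometry, 488 nm excitation.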
# aGal spleen mod: qHTS Assay for Inhibitors and Activators of Human alpha-Galactosidase From Spleen Homogenate; human spleen homogenate, 4MU-alpha-Gal fluorescence, 40 min; hit rate 0.008% among 240,000; Alpha-galactosidase A (Homo sapiens), P06280; Potency, µM (highest dose often 80 µM), without a hit: at the top dose activity change, negative = inhibition, most hits filed as inhibitors; AID 2107, 2009;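 note: potency is the fitted concentration of half-maximal effect; 0% = enzyme with vehicle and -100% = no enzyme basal signal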
#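 Spleen homogenate 1 ug + cpd (titration) + 4-MU-alpha-D-galactopyranoside 1 mM; 37C 40 min; 50 mM citrate/phosphate pH 5.0, 0.01% Tween-20; stop pH 10; fluorescence 365/440; AC50 via Hill.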
# HTT cytoprotect: qHTS Multiplex Assay to Identify Dual Action Probes in a Cell Model of Huntington: Cytoprotection (ATP); PC12 HTT-Q103 induced, cytoprotection, ATP luminescence, 40 h; Potency, µM (series often up to 56.4 µM), without a hit: cytoprotection (ATP increase), usual class: activators; hit rate 0.14% among 230,000; note: potency is the fitted concentration of half-maximal effect; % of control where 0% means no effect; nearly all actives have a fitted effect of over 45% in size
#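 Stable PC12 Q103-GFP cells in serum-supplemented, phenol red-free DMEM; induction by tebufenozide at 100 nM final; compound dose series; cell viability quantified luminescently from ATP.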
# ERK EGF block: qHTS Assay for Inhibitors of the ERK Signaling Pathway using a Homogeneous Screening Assay; Stimulation with EGF | hit rate 0.41% among 130,000 | HEK293-V1b, EGF-stimulated phospho-ERK AlphaScreen | AID 1454, 2008 | Potency, µM (series often up to 11.5 µM), without a hit: top-dose activity change, negative = inhibition, usual class: inhibitors;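 note: potency is the fitted concentration of half-maximal effect; plate controls were stimulated vehicle wells for no effect and unstimulated vehicle basal for full effect; nearly all actives have a fitted effect of over 55% in size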
#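 HEK293 cells stably expressing V1b receptor, serum-reduced (1% FBS) overnight, pretreated 30 min with compound, then stimulated 5 min with 25 nM EGF; phospho-ERK detected by AlphaScreen SureFire. AC50 from Hill fits, normalized to DMSO and EGF.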
# Active calls of the source: *; ? = inconclusive; · = not tested or not shown; ! = not active in a repeat; [ ] = another dose, or the depositor's remark. Calls come from the whole dose curve; as a rule, active = well fitted curve in the direction sought with a large enough effect; inconclusive = small, poorly fitted or top-dose-only effect, or another doubt; inactive = no such curve, though single readings can be large; an effect the other way counts as inactive or inconclusive.
SMILES,GLA inh pH 4.5,HttQ103 aggreg,aGal spleen mod,HTT cytoprotect,ERK EGF block
COc1cccc(-c2nnc(SC(C(=O)c3c[nH]c4ccccc34)c3ccccc3)n2C)c1 (centres undefined),-6.7,?,-3.9%,·,3.0%
CCCOc1ccc(C(=O)NNC(=S)NC(=O)c2cc(-c3ccccc3)nc3ccccc23)cc1,5.0,7.08µM*,7.6%,16.2%,·
COc1ccccc1-c1nnc(SC(C(=O)c2c[nH]c3ccccc23)c2ccccc2)n1C (centres undefined),-13.9,2.82µM*,4.9%,4.47µM*,·
COc1ccccc1-c1nnc2sc(C3CCCCC3)nn12,0.2,-14.9%,3.8%,-4.9%,·
O=C(NC(=Nc1nc2ccccc2o1)NC(=O)c1ccccc1)c1ccccc1,-17.0,-12.2%,5.3%,·,7.5%
CCCCC#CC1C=CC(OC(C)=O)C(COC(C)=O)O1 (centres undefined),·,·,3.0%[17.5 µM],?,·
CC/C=C\C/C=C\C/C=C\C/C=C\C/C=C\CCC(=O)O[C@H](COCCCCCCCCCCCCCCCC)COP(=O)([O-])OCC[N+](C)(C)C,-3.8,·,3.2%,5.7%,1.4%
O=[N+]([O-])c1ccc(Sc2cccc[n+]2[O-])c2nonc12,-7.6,1.12µM*,-8.0%,-97.5%[10 µM],25.1µM*
CC(C)C(=O)Nc1cccc(C(=O)N2CCCCC2C)c1 (centres undefined),5.1,10µM*,5.4%,-4.9%,·
Cc1cccc(C)c1NC(=S)NCCSc1ccc(Cl)cc1,1.2,11.2µM*,-6.9%,0.4%,3.2%
Nc1ncnc(N2CCc3ccccc32)c1[N+](=O)[O-],6.3,2.51µM*,-1.1%,-7.4%,-1.8%
CCOC(=O)/C(C#N)=C1/C=C(C)NC(c2ccccc2O)=N1,-1.6,11.2µM*,-8.9%,-15.8%[10 µM],·
CN1[C@H](Cc2ccccc2)C=C[C@]1(C)C(=O)NCC1CC1,-3.8,·,0.1%,18.8%,2.5%
Cc1ccc(NC2=C/C(=N\S(=O)(=O)c3cccs3)c3ccccc3C2=O)c(C)c1,1.3,2.24µM*,-22.6%,-94.5%[10 µM],12.6µM*
Cc1ccc(-n2nnc3c(=O)n(CC(=O)OCc4ccccc4)cnc32)cc1,-3.1,0.0028µM*,7.6%,·,·
Cc1nn(-c2ccccn2)c2c1-c1nc(N3CCOCC3)ncc1CC2,5.1,-0.5%,4.0%,7.2%,·
COc1ccc(NS(=O)(=O)c2ccc(Oc3ncccn3)cc2)cc1,2.0,11.2µM*,4.2%,-34.9%,·
COc1ccc(CNC(=O)C(c2cccs2)N(C(=O)c2csnn2)C2CC2)cc1 (centres undefined),-6.6,-10.8%,-3.8%,25.1µM*,·
COC(=O)CSc1nc(C)cc(C(F)(F)F)c1C#N,-14.7,6.1%,4.9%,-10.2%,·
O=C1CCCC/C1=N\Nc1ccc(C2CCCCC2)cc1,-3.9,-2.3%[9.22 µM],6.5%,-19.4%[10 µM],-7.5%[57.5 µM]
CC[C@H](C)[C@H](NC(=O)[C@H](Cc1ccc(O)cc1)NC(=O)[C@H](Cc1cnc[nH]1)NC(=O)[C@H](CCCNC(=N)N)NC(=O)[C@H](CC(C)C)NC(=O)[C@H](C)NC(=O)[C@H](CO)NC(=O)[C@H](Cc1ccc(O)cc1)NC(=O)[C@H](Cc1ccc(O)cc1)NC(=O)[C@H](CCCNC(=N)N)NC(=O)[C@H](C)NC(=O)[C@H](CC(C)C)NC(=O)[C@H](CC(=O)O)NC(=O)[C@H](CCC(=O)O)NC(=O)[C@H](C)NC(=O)[C@@H]1CCCN1C(=O)[C@H](C)NC(=O)[C@H](CC(=O)O)NC(=O)[C@H](CCC(=O)O)NC(=O)CNC(=O)[C@@H]1CCCN1C(=O)[C@H](CC(N)=O)NC(=O)[C@H](CC(=O)O)NC(=O)[C@@H]1CCCN1C(=O)[C@H](CCCCN)NC(=O)[C@H](CO)NC(=O)[C@@H]1CCCN1C(=O)[C@@H](N)Cc1ccc(O)cc1)C(=O)N[C@@H](CC(N)=O)C(=O)N[C@@H](CC(C)C)C(=O)N[C@H](C(=O)N[C@H](C(=O)N[C@@H](CCCNC(=N)N)C(=O)N[C@@H](CCC(N)=O)C(=O)N[C@@H](CCCNC(=N)N)C(=O)N[C@@H](Cc1ccc(O)cc1)C(N)=O)[C@@H](C)O)[C@@H](C)CC,·,·,3.9%,·,·
S=C1NNC2(NN1)C1CC3CC(C1)CC2C3,-1.6,17.8%,-3.3%,0.7%[10 µM],4.1%
COc1ccccc1NC(=S)NC(=O)c1ccc(-c2ccc(Cl)cc2)o1,2.2,-6.0%,0.9%,-25.2%,·
COc1ccc(Cn2c(-c3ccc(C)cc3)c[n+]3ccccc23)cc1,-3.2,8.91µM*,-11.0%,21.9%[1.9 µM],-0.4%
CC(C)c1ccc2c(c1)C1(NN=C(c3ccccc3)S1)C(=O)N2 (centres undefined),2.6,?,3.3%,44.2%[10 µM],?
COc1ccc(N/N=C(/C(N)=O)C2=NC(C)(C)Cc3ccccc32)cc1,-17.1,10µM*,1.9%,-8.1%[10 µM],?
O=C(O)c1ccc2c(c1)C(=O)N([C@H](Cc1ccc(Cl)cc1)C(=O)O)C2=O,·,·,-1.4%,·,·
O=C(/C(=C/c1ccc(Cl)cc1)c1nc2ccccc2[nH]1)c1cccs1,-11.8,5.01µM*,-10.4%,-110.0%,·
COC(=O)N/N=C(\C)c1ccc2ccccc2c1OC(F)F,1.9,?,-0.9%,0.794µM*,9.6%
CN1CCN(C2=Cc3ccccc3Sc3cc(F)c(F)cc32)CC1,-15.9,20µM*,-1.8%,-15.3%[10 µM],?
